Compound activity as filed in PubChem.
B2AR arrestin: qHTS assay of beta-arrestin-biased ligands of beta2-adrenergic receptor; Beta-2 adrenergic receptor (Homo sapiens), P07550; beta-arrestin recruitment to beta2AR, cell-based reporter; Potency, µM (highest dose often 46.1 µM), actives largely listed as activators; hit rate 0.02% among 330,000; AID 492947, 2010; further: nearly all actives have a fitted effect of over 65% in size
TSHR antag: Antagonists of the Thyroid Stimulating Hormone Receptor: HTS campaign | Thyrotropin receptor (Homo sapiens), P16473 | TSHR-expressing cells, TSH-stimulated cAMP HTRF, 2 h; active compounds read low | activity change, negative = inhibition, % at 11.5 µM | hit rate 0.2% among 330,000 | AID 504810, 2011;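 active means activity change below a set negative limit, meaning inhibition stronger than a set level, cut at about -70% in these data; inconclusive means activity change between two set negative limits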
Target sequence (P16473 whole entry, looked up): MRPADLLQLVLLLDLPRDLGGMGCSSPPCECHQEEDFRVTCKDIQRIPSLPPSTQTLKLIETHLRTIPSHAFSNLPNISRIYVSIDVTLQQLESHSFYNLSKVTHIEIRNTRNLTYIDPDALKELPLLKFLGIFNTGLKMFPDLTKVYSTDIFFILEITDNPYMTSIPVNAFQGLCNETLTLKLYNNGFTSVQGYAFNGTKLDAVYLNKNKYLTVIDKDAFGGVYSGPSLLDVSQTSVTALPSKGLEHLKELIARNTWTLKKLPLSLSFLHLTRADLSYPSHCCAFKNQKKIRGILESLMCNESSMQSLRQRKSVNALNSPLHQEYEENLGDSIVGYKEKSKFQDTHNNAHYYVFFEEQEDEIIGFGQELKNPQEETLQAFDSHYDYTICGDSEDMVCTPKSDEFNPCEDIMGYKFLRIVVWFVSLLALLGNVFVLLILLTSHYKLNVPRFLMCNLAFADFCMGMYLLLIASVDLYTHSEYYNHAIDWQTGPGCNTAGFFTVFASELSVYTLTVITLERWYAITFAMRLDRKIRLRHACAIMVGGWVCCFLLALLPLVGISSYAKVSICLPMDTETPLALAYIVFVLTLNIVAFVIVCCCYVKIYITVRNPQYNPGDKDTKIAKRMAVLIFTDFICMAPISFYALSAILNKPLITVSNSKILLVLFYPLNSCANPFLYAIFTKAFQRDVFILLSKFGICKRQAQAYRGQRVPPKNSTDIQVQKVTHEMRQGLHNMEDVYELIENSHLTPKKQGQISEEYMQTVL
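Inhibition of cAMP made by TSHR-expressing cells under TSH stimulation (4nM final, EC80; 2 h, 37 deg C) is quantified with a one-step lysis HTRF kit, anti-cAMP cryptate versus cAMP-d2.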
Gal4-VP16 FLuc: VP16 counterscreen qHTS for inhibitors of ROR gamma transcriptional activity | Drosophila S2 Gal4-VP16 UAS-luciferase, luminescence, 20 h | Potency, µM (highest dose often 53.6 µM), most hits filed as inhibitors | hit rate 3.5% among 310,000 | AID 2546, 2010;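 further: Gal4-VP16 expression switched on by copper sulfate through the metallothionein promoter; nearly all actives have a fitted effect of over 50% in size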
ELG1 DNA repair: qHTS screen for small molecules that inhibit ELG1-dependent DNA repair in human embryonic kidney (HEK293T) cells expressing luciferase-tagged ELG1 | HEK293T ELG1-luciferase reporter, luminescence, 16 h; DNA damage induced by 5-fluorouridine | Potency, µM (top dose mostly 46.1 µM), hits mostly inhibitors | hit rate 2.3% among 330,000 | AID 504467, 2011; further: nearly all actives have a fitted effect of over 55% in size
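Quantitative HTS, concentration-response format. 2,000 cells/well co-treated with 5-fluorouridine and compound, 16 hr in 5% CO2 at 37 °C; ONE-Glo luminescence read after 30 min.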
RORgamma inh: qHTS for inhibitors of ROR gamma transcriptional activity; Drosophila S2 Gal4-RORgamma UAS-luciferase reporter, 20 h; Potency, µM (highest dose often 53.6 µM), most hits filed as inhibitors; hit rate 5.4% among 310,000; AID 2551, 2010; further: nearly all actives have a fitted effect of over 60% in size
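In this cell-based reporter format, copper sulfate (700 uM final) drives Gal4–ROR gamma fusion expression from a metallothionein promoter in Drosophila Schneider cells; compounds preincubated 1 hr, reporter read after 20 hr at ambient temperature.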
Of the large screens only hits and unclear results are named; the others gave an inactive call. Most compounds without a hit are left out; they make up all but 7.5% or so of the library. Unless noted, the call rests on the fitted dose curve; in most records, active means well fitted curve in the direction sought with a large enough effect; inconclusive means small, poorly fitted or top-dose-only effect, or another doubt; inactive means no such curve, though single readings can be large; an effect the other way counts as inactive or inconclusive.

CC1(C)CC[C@]2(C(=O)O)CC[C@]3(C)C(=CC[C@@H]4[C@@]5(C)CC[C@H](O)C(C)(C)[C@@H]5CC[C@]43C)[C@@H]2C1	ELG1 DNA repair inconclusive
O=C(CN1C(=O)S/C(=C\c2ccccc2)C1=O)NC1CCS(=O)(=O)C1 (centres undefined)	none
C/C(=N\NC(=O)COc1ccccc1-c1ccccc1)c1ccc(O)cc1O	Gal4-VP16 FLuc inconclusive, ELG1 DNA repair 23µM
Cc1ccc(C)c(NC(=S)N/N=C2\CCc3ccccc32)c1	Gal4-VP16 FLuc 10µM, ELG1 DNA repair inconclusive, RORgamma inh 7.08µM
COc1ccc2c(=O)c(Oc3ccc(C(=O)O)cc3)c(C(F)(F)F)oc2c1	Gal4-VP16 FLuc 13µM, ELG1 DNA repair inconclusive, RORgamma inh inconclusive
CN1CCC(=O)N(C(CSc2ccc(Br)cc2)c2ccccc2)CC1 (centres undefined)	none (no result: B2AR arrestin, TSHR antag, ELG1 DNA repair)
CC(=O)CSc1ccc(-c2nc3cc(C)c(C)cc3[nH]2)cn1	none
CCCn1c(NC(=O)c2ccc(C)cc2)nc2ccccc21	Gal4-VP16 FLuc 0.63µM, ELG1 DNA repair inconclusive, RORgamma inh 2.2µM
Cc1ccc(-c2cn(-c3ccccc3)c(=S)[nH]2)cc1C	Gal4-VP16 FLuc inconclusive, ELG1 DNA repair inconclusive, RORgamma inh inconclusive
Cc1nc(NC(=O)CC(C)C)sc1-c1csc(Nc2ccc(Cl)cc2)n1	Gal4-VP16 FLuc inconclusive, ELG1 DNA repair 23µM, RORgamma inh inconclusive
CC(C)(C)OC(=O)C[C@@H]1C/C=C\C[C@@H](CC(=O)N[C@@H](CO)Cc2ccccc2)C(=O)NC[C@@H](c2ccccc2)OC1=O	ELG1 DNA repair 7.3µM (no result: Gal4-VP16 FLuc, RORgamma inh)
O=S(=O)(c1ccccc1)C1(S(=O)(=O)c2ccccc2)CCCC1	none
CCC(=O)Nc1nc2ccccc2n1Cc1ccccc1Cl	Gal4-VP16 FLuc 2.82µM, ELG1 DNA repair inconclusive, RORgamma inh 0.398µM
CC(C)CSc1n[nH]c(=S)s1	RORgamma inh 10µM
Brc1ccc2cccnc2c1	none
COC(=O)C1(C(=O)OC)CC(CO)C(=O)[C@H]1c1ccccc1 (some centres undefined)	none (no result: B2AR arrestin, TSHR antag, ELG1 DNA repair)
C/C(=N/NC(=O)c1ccc(Br)s1)c1ccncc1	ELG1 DNA repair inconclusive
CN(CC(=O)Nc1ccccc1Cl)C(=O)COC(=O)Cc1c(F)cccc1Cl	Gal4-VP16 FLuc inconclusive, RORgamma inh 10µM
CCCNC(=O)CN1CCN(c2cc3ccccc3c(Cl)n2)CC1	none
CN(CCC#N)c1ccc(/C=C(\C#N)c2ccccn2)cc1	Gal4-VP16 FLuc 10µM, ELG1 DNA repair inconclusive, RORgamma inh 10µM
O=C1C2=CC[C@H]3C(=O)N(c4cccc(Oc5ccccc5)c4)C(=O)[C@@H]3[C@@H]2[C@H](O)[C@@H]2O[C@H]12	Gal4-VP16 FLuc inconclusive, RORgamma inh 2.24µM (no result: B2AR arrestin, TSHR antag, ELG1 DNA repair)
CC(C)c1nnc(NC(=O)c2nc(S(=O)(=O)Cc3ccccc3)ncc2Cl)s1	TSHR antag inconclusive, Gal4-VP16 FLuc 11µM, ELG1 DNA repair inconclusive, RORgamma inh 22µM
CCOc1ccc(NC(=S)c2ccc3ccccc3n2)cc1	Gal4-VP16 FLuc inconclusive, ELG1 DNA repair inconclusive, RORgamma inh 6.3µM
CC1(C)CC(=O)C2=C(C1)Nc1cc(Cl)ccc1S2	ELG1 DNA repair 23.1µM
O=C(N/N=C/c1c[nH]c2ccccc12)c1ccccc1Cl	ELG1 DNA repair inconclusive
CCOc1ccc(S(=O)(=O)NCCC(=O)NCCc2ccc(C(C)C)cc2)cc1	ELG1 DNA repair inconclusive (no result: Gal4-VP16 FLuc, RORgamma inh)
CCC(=O)c1ccc(OCCSc2ncccn2)cc1	ELG1 DNA repair inconclusive, RORgamma inh 11µM
CC(=O)Nc1ccc(N/C=C/C(=O)c2ccco2)cc1	Gal4-VP16 FLuc inconclusive, ELG1 DNA repair inconclusive, RORgamma inh inconclusive
CCc1nc(CNC(=O)C2CCC(=O)N(CCc3cccc(F)c3)C2)no1 (centres undefined)	none
O=S1(=O)C2CC3CCC2(CN1Cc1ccccc1)O3 (centres undefined)	none (no result: B2AR arrestin, TSHR antag, ELG1 DNA repair)
CC(=O)n1cc(/C=N/NC(N)=S)c2ccccc21	Gal4-VP16 FLuc inconclusive, RORgamma inh 4.47µM
O=c1c2ccccc2c(C=NCc2ccccn2)c(O)n1-c1ccccc1Cl	Gal4-VP16 FLuc inconclusive, RORgamma inh 11µM
CCN(CC)S(=O)(=O)c1cccc(-c2nnc(SCCCC(=O)c3ccccc3)o2)c1	ELG1 DNA repair inconclusive
O=C(NC(=S)Nc1ccc(Br)cn1)c1cccnc1	ELG1 DNA repair inconclusive
Cc1ccc(-n2cc(-c3ccccc3)c3c(N4CCOCC4)ncnc32)cc1	ELG1 DNA repair inconclusive
O=C(NNc1nc2cc3c(cc2s1)OCO3)c1ccccc1	Gal4-VP16 FLuc inconclusive, ELG1 DNA repair inconclusive, RORgamma inh 5.01µM
COc1cc(C2OC(=O)c3c2ccc(OC)c3OC)ccc1O (centres undefined)	none (no result: Gal4-VP16 FLuc, ELG1 DNA repair, RORgamma inh)
COc1ccc(S(=O)(=O)N2CCCCCC2)cc1NC(=O)CN(C)Cc1ccc2c(c1)OCO2	ELG1 DNA repair 21µM (no result: Gal4-VP16 FLuc, RORgamma inh)
CCN(CCCCO)c1nc(C)nc2c1c(C)c(C)n2-c1c(C)cc(C)cc1C	Gal4-VP16 FLuc inconclusive, RORgamma inh 11µM (no result: B2AR arrestin, TSHR antag, ELG1 DNA repair)
CCCCC#Cc1nc(NC)c2ncn([C@@H]3O[C@@H](CO)[C@H](O)[C@H]3O)c2n1	none (no result: B2AR arrestin, TSHR antag, ELG1 DNA repair)
COc1ccc(S(=O)(=O)N2CCOCC2)cc1NC(=O)C1COc2ccccc2O1 (centres undefined)	ELG1 DNA repair 10µM (no result: Gal4-VP16 FLuc, RORgamma inh)
Cc1ccccc1OCC(=O)N/N=C/c1cn(Cc2ccccc2)c2ccccc12	Gal4-VP16 FLuc inconclusive, RORgamma inh 17.8µM
CCC(C)(C)C(=O)Nc1cc([N+](=O)[O-])ccc1Cl	none
CSc1ncc(Cl)c(C(=O)Nc2nnc(SC)s2)n1	none
Oc1ccc(/C(Cc2ccc3ccccc3n2)=N\Nc2ccccc2)c(O)c1	none
CCOc1ccc2ncc(S(=O)(=O)c3ccccc3)c(N3CCC4(CC3)OCCO4)c2c1	ELG1 DNA repair inconclusive
CSc1ccccc1NC(=O)COc1ccc(Cl)cc1C	ELG1 DNA repair inconclusive
O=C1NC[C@H](c2ccccc2)OC(=O)[C@H](Cc2ccc(F)cc2)CC/C=C/C[C@@H]1CC(=O)N(CCO)Cc1ccccc1	ELG1 DNA repair 12µM (no result: Gal4-VP16 FLuc, RORgamma inh)
CCN(CC)CCCn1c(-c2ccccc2)nc2c(N3CCOCC3)nc(C)nc21	none (no result: B2AR arrestin, TSHR antag, ELG1 DNA repair)
NC(=S)Nc1cccc2cn[nH]c12	none
CC1CCCC(C)N1C(=O)c1ccc(S(=O)(=O)NCc2ccco2)cc1 (centres undefined)	ELG1 DNA repair 12µM, RORgamma inh inconclusive
